Hits are enriched below; roughly 2.4% of the tested compounds scored in any of these assays.
D2 PAM-1 = positive allosteric modulators of human D2 dopamine receptor. hit rate 0.34% among 340,000. HEK293 T-REx D2, calcium flux, EC20 dopamine potentiation. P14416. potentiation, % at 10 µM;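 active = potentiation over 3 SD above the plate norm, cut at about 30% in these data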; also: 0% is about no effect
Target sequence (P14416 whole entry, looked up): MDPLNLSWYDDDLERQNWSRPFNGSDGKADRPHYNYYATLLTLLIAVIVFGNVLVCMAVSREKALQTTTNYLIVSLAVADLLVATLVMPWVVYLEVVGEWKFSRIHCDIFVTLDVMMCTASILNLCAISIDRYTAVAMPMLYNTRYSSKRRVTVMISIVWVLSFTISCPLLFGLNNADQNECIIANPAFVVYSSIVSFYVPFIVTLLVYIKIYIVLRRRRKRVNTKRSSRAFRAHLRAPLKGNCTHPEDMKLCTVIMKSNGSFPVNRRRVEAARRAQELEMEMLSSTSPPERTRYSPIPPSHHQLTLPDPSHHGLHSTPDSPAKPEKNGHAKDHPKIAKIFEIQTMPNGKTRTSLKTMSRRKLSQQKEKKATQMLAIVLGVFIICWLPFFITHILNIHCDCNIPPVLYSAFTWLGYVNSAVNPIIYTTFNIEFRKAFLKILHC
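Tetracycline-induced HEK293 T-REx cells force-coupled to calcium signalling expressed D2; compounds were pin-added after a 10 s baseline, read kinetically 180 s, then an EC20 dopamine challenge followed with a further 180 s calcium read.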
D2 ag-1 = D2 dopamine receptor (human) agonism. HEK293 T-REx D2 cells, calcium flux agonist mode. activation, % at 2 µM. hit rate 0.53% among 340,000. AID 485358;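 active = activation over 3 SD above normal in the single-dose calcium agonist read, cut at about 30% in these data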; also: 0% is about no effect
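In this primary screen, compounds producing a positive calcium signal within 180 s of addition to tetracycline-induced, force-coupled HEK293 Trex D2 cells are flagged; cells are dye-loaded with a no-wash calcium kit beforehand.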
D2 antag = antagonizes the human D2 dopamine receptor. P14416. HEK293 TREx D2 cells, calcium flux, dopamine EC80. inhibition, % at 10 µM. hit rate 2% among 340,000. AID 485344; in the data active = inhibition above about 30%; inactive = below that, where a call was filed; also: 0% is about no effect
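Antagonism is scored as inhibition of an EC80 dopamine-evoked calcium signal in a force-coupled, tetracycline-inducible HEK293 T-REx D2 line, with compound present 180 s before agonist.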
D2 PAM-2 = human D2 receptor positive allosteric modulation | DiscoveRx D2 beta-arrestin cells, luminescence, 90 min; 100% = 57 uM dopamine signal | hit rate 0.23% among 360,000 | P14416 | potentiation, % (concentration not given with the values) | AID 624464; in the data active = potentiation above about 50%; inconclusive = mostly about 30% to 49%
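PathHunter D2 cells, attached overnight at 37 deg C, received compound in DMSO plus dopamine at EC20 (50 nM final) for 90 min at 37 deg C. Beta-arrestin recruitment was read as luminescence after 1 h with detection reagent at ambient temperature.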
D2 ag-2 = activates the human D2 dopamine receptor | activation, % (no concentration beside the values) | AID 624465 | P14416 | hit rate 0.084% among 360,000 | DiscoveRx PathHunter D2 beta-arrestin, luminescence, 90 min; 100% = 57 uM dopamine signal; in the data active = activation above about 40%; inconclusive = between about 15% and that limit
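Agonist mode: compounds alone added to overnight-plated D2 PathHunter cells for 90 min at 37 C, with 57 uM final dopamine (EC100) defining full response. Beta-arrestin recruitment detected by chemiluminescent reagent, read after 1 h at ambient temperature.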
* marks the source's active call; other numbers are inactive results; ? = inconclusive; . = no result shown; ! = a repeat was not active.

SMILES | D2 PAM-1 | D2 ag-1 | D2 antag | D2 PAM-2 | D2 ag-2
O=C(CN1CCC(C(=O)c2ccc(F)cc2)CC1)Nc1ccc(F)cc1 | -25.4 | -0.4 | 9.8 | -33.7 | -2.0
Cc1c(C(=O)N2CCCCCC2)nnn1-c1nonc1N | 1.2 | 0.5 | 40.8* | -21.0 | -2.9
CCOC(=O)N1CCN(C(=O)CS(=O)(=O)Cc2nc(-c3ccccc3F)oc2C)CC1 | 22.3 | 0.3 | 2.2 | -17.0 | -6.5
CS(=O)(=O)N1CCN(c2ccccc2NC(=O)c2cccnc2Cl)CC1 | -1.3 | 0.0 | 32.8* | -4.9 | -4.2
O=S(=O)(CCn1cccc1)CCn1cccc1 | 30.2* | -0.2 | -14.3 | -20.9 | -3.5
Cc1ccc(/C=N/N2CCN(Cc3ccc(C)cc3)CC2)cc1 | -20.1 | -0.3 | 54.9* | -13.4 | 0.9
C/C=C(\C)C(=O)Nc1cccc(C2=NOC3(C2)C[C@H](C(N)=O)N(C(=O)c2cc([N+](=O)[O-])cc([N+](=O)[O-])c2)C3)c1 (some centres undefined) | -5.9 | 0.3 | 13.6 | 71.1* | 12.1
CCCS(=O)(=O)N1CCN(S(=O)(=O)c2ccc(F)cc2)CC1 | -3.2 | 0.7 | -21.5 | 0.3 | -1.8
CSCCC(NC(=O)c1ccccc1)C(=O)NCCc1ccc2c(c1)OCCO2 (centres undefined) | -9.9 | 0.0 | 65.6* | -28.0 | 1.2
N/C(=N\OC(=O)c1ccc(Cl)cc1[N+](=O)[O-])c1ccccn1 | 9.1 | -0.1 | 0.5 | 6.8 | 62.6*
C=Cc1ccc(N=Cc2c(O)ccc3ccccc23)cc1 | 16.4 | 2.3 | 43.5* | 2.5 | -1.4
Cc1ncc([N+](=O)[O-])n1Cc1ccccc1F | -8.1 | -2.2 | 31.5* | -1.3 | -1.0
C/C(=N\NC(=O)c1cccnc1)c1cc(C)oc1C | -6.7 | 2.1 | 33.5* | -8.2 | -2.8
CCN(CC)S(=O)(=O)c1ccc(Cl)c(C(=O)Oc2cccnc2)c1 | 1.5 | -0.5 | -3.5 | -10.1 | -3.5
CN(C)C=NC(=O)c1cc(C(=O)c2ccccc2)c[nH]1 | -0.4 | 0.0 | 33.2* | -1.2 | -1.6
COc1ccc(C2CNC(=O)C2)cc1OC1CCCC1 (centres undefined) | -4.4 | 70.3*! | 71.2*! | -1.8 | -3.7
COc1ccc2c(c1)[nH]c1c(=O)n(/N=C/C3C(C)C=C(C)CC3C)c(=O)[nH]c12 (centres undefined) | . | -0.7 | 29.4 | 7.7 | -1.7
CCCc1ccc(OCC(O)CN2CCc3ccccc3C2)cc1 (centres undefined) | . | . | . | -83.0 | 0.6
CCOc1ccc(/C=N/Nc2nc(=O)[nH]nc2C)cc1OC | 43.5* | 0.2 | -16.2 | -3.1 | -2.0
COc1ccc(-c2c(C)nn3c(N4CCN(Cc5ccccc5)CC4)cc(C)nc23)cc1OC | 31.3* | -0.2 | 25.6 | -1.4 | -5.3
CC(Cc1ccccc1)NC(=O)C1(c2ccccc2)CCOCC1 (centres undefined) | -1.1 | 0.1 | 9.0 | -9.4 | -1.6
CN1C(=O)c2ccccc2OC1(C)Cc1ccccc1 (centres undefined) | 7.4 | 0.5 | 0.7 | -9.7 | -1.1
NC(=O)c1ccc(NC(=O)CN2CCN(c3ccc(Cl)cc3)CC2)cc1 | 6.3 | . | . | -1.9 | -4.1
Cc1nc2c(o1)C(=O)c1ccccc1C2=Nc1ccccc1 | . | . | . | 51.2* | ?
Cc1ccc(NC(=O)Nc2nc(-c3ccc(C)s3)cs2)cc1 | 45.3* | 0.9 | -11.0 | -0.3 | 2.7
SMILES | D2 PAM-1 | D2 ag-1 | D2 antag | D2 PAM-2 | D2 ag-2
O=C(Nc1cccnc1)c1ccc2snnc2c1 | 5.7 | -1.5 | 35.4* | -13.0 | 2.1
COc1ccc(/C=N/NC(=O)c2cccc([N+](=O)[O-])c2)cc1OS(=O)(=O)c1ccc(C)cc1 | . | . | . | -6.5 | 1.7
COc1ccc2[nH]c(C(=O)Nc3ccc(C)c(F)c3)cc2c1 | 11.6 | -0.8 | -14.6 | -3.1 | -0.6
CC(=O)N(c1ccccc1)c1nc(C)cc(C)c1C#N | -3.9 | 1.4 | 35.3* | -21.6 | -3.5
O=C(COC(=O)CCOc1ccccc1)Nc1ccc(Cl)cn1 | -8.5 | 0.0 | -20.1 | -0.4 | 0.4
Cc1ccc(S(=O)(=O)Nc2ccccc2C(=O)Nc2sccc2C(=O)NN(C)C)cc1 | 0.1 | 0.1 | -5.7 | 1.2 | 1.1
CC(C)CC1=NN2C(=N)/C(=C\c3coc4ccccc4c3=O)C(=O)N=C2S1 | 2.3 | 13.2 | -4.5 | 4.3 | 3.5
CCOc1c(C=C(C#N)C#N)c2ccccc2n1CC | -6.7 | -1.6 | 5.2 | -2.2 | -3.8
COc1cc(OC)c(C(=O)Oc2ccc3c(c2)OCO3)cc1OC | 13.2 | 0.0 | 30.2* | -5.6 | 1.1
S=C(Nc1ccc(Cl)cc1)NC1CCCCC1 | -3.6 | 5.4 | -7.5 | -5.5 | 0.0
Cc1ccc(-c2csc(NC(=O)C[n+]3cc(-c4ccc(C)cc4)n4c3CCC4)n2)cc1 | -15.0 | -0.8 | -18.8 | -11.7 | 0.5
CCOc1cc(C)ccc1OCc1nnc(SCC(=O)c2cccc([N+](=O)[O-])c2)n1CC | 9.9 | -1.0 | -14.6 | -9.5 | -2.1
NC(=O)c1ccc(NCc2ccco2)c([N+](=O)[O-])c1 | 5.1 | 0.7 | 34.5* | -13.7 | -4.1
COc1nc(N)c(C#N)c(-c2ccc(N(C)CCC#N)cc2)c1C#N | 5.6 | 9.7 | -9.2 | 4.9 | ?
COc1ccc(CN(C(=O)CNC(=O)c2ccco2)C(C(=O)NC2CCCC2)c2ccco2)cc1 (centres undefined) | -8.5 | 0.7 | 4.5 | -17.6 | -5.7
Cc1ccc(C(=O)C2CCN(CC(=O)Nc3ccc(N(C)C)cc3)CC2)cc1 | -27.3 | -0.1 | 33.4* | -18.9 | -1.1
Cc1cc(C)cc(C(=O)NCC(=O)OCN2C(=O)c3ccccc3C2=O)c1 | -3.6 | 0.1 | 44.1* | -8.3 | -3.7
CCOC(=O)c1c(C)[nH]c(C)c1S(=O)(=O)NCC1CCN(Cc2ccc(C)cc2)CC1 | -23.9 | -0.4 | 86.5* | -32.0 | -2.0
C=CCn1c(O)c(C(CC)=NCc2cccnc2)c(=O)[nH]c1=O | 6.0 | 0.2 | 42.0* | 3.7 | -3.6
Cc1c(C(=O)Nc2ccc3c(c2)OCCO3)sc2nc(-c3ccccc3)cn12 | -4.4 | -1.2 | 72.8* | -7.0 | 3.2
COCCCNC(=O)c1cc2c(=O)n3cccc(C)c3nc2n(C(C)C)c1=N | 6.1 | 1.1 | 34.5* | 22.1 | -1.6
C=CCN1C(=O)N/C(=C/c2ccc(C)o2)C1=O | -14.8 | 39.2* | -3.1 | -20.8 | -11.1
O=C(NCCN1CCOCC1)c1ccc2c(c1)N(Cc1ccccc1)C(=O)CS2 | . | -0.5 | -16.2 | -8.6 | -0.3
CCc1nnc(NC(=O)c2ccc(COc3ccccc3)o2)s1 | 29.9 | -1.0 | -12.4 | -3.3 | -1.6
CCCN1CCN(C(=O)c2cc(COc3ccc4ncccc4c3)on2)CC1 | 9.4 | 0.0 | -14.0 | -10.3 | 2.0
O=[N+]([O-])c1ccccc1NCCNS(=O)(=O)c1ccc(Cl)cc1 | -2.3 | 2.0 | 33.8* | -15.4 | -3.6
Cc1cc(C)c2cc(C(=O)Nc3ccc(C)c(F)c3)[nH]c2c1 | -26.8 | 0.2 | 39.0* | -34.8 | 2.9

High-throughput results from PubChem.
